Assay results taken from PubChem BioAssay (NCI).
The panel holds about 79,000 compounds, 15% with a hit somewhere; the sample as a whole holds those more often. Unmarked numbers belong to inactive results. The source made the active and inactive calls. Rule as the data show it: active = growth inhibition above about 70%; inactive = the rest.

Experiments:
[1] = NCI Yeast Anticancer Drug Screen. Data for the rad50 strain (AID 155);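 also: 0% = growth of vehicle-only cultures of the same strain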; conditions: S. cerevisiae rad50 strain growth inhibition, stronger effect = higher value
Summary of the method: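 Compounds were tested on a yeast strain with an engineered DNA damage repair alteration; the reported value is growth inhibition normalised to vehicle treatment.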

[2] = NCI Yeast Anticancer Drug Screen. Data for the mec2-1 strain (AID 157); conditions: S. cerevisiae mec2-1 strain, stronger effect = higher value
Summary of the method: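 Vehicle-treated cultures served as reference for growth inhibition of compound-exposed mec2-1 yeast.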

[3] = NCI Yeast Anticancer Drug Screen. Data for the sgs1 mgt1 strain (AID 161);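 also: 0% = growth of cultures given vehicle only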; conditions: S. cerevisiae sgs1 mgt1 strain, stronger effect = higher value
Summary of the method: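 Read-out: growth inhibition vs vehicle controls. Cells: mutant yeast strain deficient in DNA damage repair.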

[4] = NCI Yeast Anticancer Drug Screen. Data for the cln2 rad14 strain (AID 165);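 also: 0% = growth equal to vehicle treated cultures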; conditions: S. cerevisiae cln2 rad14 strain, stronger effect = higher value
Summary of the method: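 Each compound was tested on cln2 rad14 yeast. Inhibition of growth was calculated against vehicle-exposed controls.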

[5] = NCI Yeast Anticancer Drug Screen. Data for the bub3 strain (AID 167); conditions: S. cerevisiae bub3 mutant strain, stronger effect = higher value
Summary of the method: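 Growth of a checkpoint-deficient yeast mutant is measured after compound exposure. Values represent inhibition relative to vehicle.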

[6] = NCI Yeast Anticancer Drug Screen. Data for the mlh1 rad18 strain (AID 175); conditions: S. cerevisiae mlh1 rad18 strain growth inhibition, stronger effect = higher value
Summary of the method: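 Vehicle-treated cultures served as the reference for growth inhibition in a yeast strain carrying DNA damage repair alterations exposed to each compound.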

[7] = at 5.0 µM (retest, dose inferred, filed as 0.5)
[8] = at 50.0 µM (retest, dose inferred, filed as 5.0)

SMILES | growth inhibition [1, 7] | growth inhibition [1, 8] | growth inhibition ([1]; at 50.0 µM) | growth inhibition [2, 7] | growth inhibition [2, 8] | growth inhibition ([2]; at 50.0 µM) | growth inhibition [3, 7] | growth inhibition [3, 8] | growth inhibition ([3]; at 50.0 µM) | growth inhibition [4, 7] | growth inhibition [4, 8] | growth inhibition ([4]; at 50.0 µM) | growth inhibition [5, 7] | growth inhibition [5, 8] | growth inhibition ([5]; at 50.0 µM) | growth inhibition [6, 7] | growth inhibition [6, 8] | growth inhibition ([6]; at 50.0 µM)
CCC(CC)C(=O)O.[Ag] | 99% (active) | 99% (active) | 99.2% (active) | 99% (active) | 99% (active) | 99.6% (active) | 99% (active) | 99% (active) | 99.6% (active) | 99% (active) | 99% (active) | 99.2% (active) | 100% (active) | 99% (active) | 99.1% (active) | 99% (active) | 99% (active) | 99.2% (active)
CCCCN(CCCC)CCNc1ccc(NS(=O)(=O)c2ccccc2)c2sc3ccccc3c(=O)c12 | 43% | 96% (active) | 96.8% (active) | 21% | 95% (active) | 97.8% (active) | 54% | 96% (active) | 98.2% (active) | 31% | 96% (active) | 93.3% (active) | 32% | 94% (active) | 96.4% (active) | 96% (active) | 94% (active) | 95.3% (active)
Cc1ccc(S(=O)(=O)N2CCN(C)CC2)cc1 | -1% | 12% | 19.4% | -5% | 26% | 4.45% | 4% | 31% | 5.5% | 1% | 16% | -0.55% | 1% | 39% | 40.5% | 13% | 49% | 11.6%
Cc1cccc(CC(C)(C)C)c1NC(=O)C(=O)C(C(=O)c1ccc2ccccc2c1)C1OC(=O)c2ccccc21 (configuration not stated) | 6% | 78% (active) | 52.8% | -1% | 92% (active) | 23.6% | 9% | 92% (active) | 36.3% | -1% | 76% (active) | 12.8% | 2% | 93% (active) | 52.1% | -1% | 86% (active) | 68.2%
Cc1cc(CC(O)(C(F)(F)F)C(F)(F)F)cc(CC(O)(C(F)(F)F)C(F)(F)F)n1 | 12% | 99% (active) | 99.2% (active) | 5% | 98% (active) | 98.5% (active) | -3% | 98% (active) | 98.2% (active) | 9% | 98% (active) | 98% (active) | -16% | 99% (active) | 99.2% (active) | 6% | 99% (active) | 99% (active)
CCCCCC(O)C(C)CO (configuration not stated) | 1% | -3% | 12.8% | -2% | -3% | -7.6% | -2% | -4% | -4.2% | -7% | -4% | 42.9% | 0% | -1% | 0.9% | -1% | -1% | 14.4%
O=C1C(c2ccccc2)=[N+]([O-])c2cc([N+](=O)[O-])c(/C(Cl)=C/c3ccccc3)cc21 | 4% | 8% | 54.8% | 5% | 33% | 94.5% (active) | 6% | 16% | 71.5% (active) | 11% | 9% | 39.2% | 7% | 7% | 97.9% (active) | 3% | 3% | 96.2% (active)
Oc1cc(-[n+]2ccc3ccccc3c2)c(O)c2ccccc12 | 10% | 70% (active) | 44.2% | -1% | 27% | 39.2% | 11% | 45% | 15.6% | -4% | -10% | -20.8% | 24% | 72% (active) | 64.5% | 16% | 46% | 54.1%
O=C(CCN1CCN(c2cccc(Cl)c2)CC1)N1CCc2c([nH]c3ccccc23)C1c1cccnc1 (configuration not stated) | 17% | 17% | 90.4% (active) | 10% | 10% | 92% (active) | 8% | 8% | 90.4% (active) | 9% | 9% | 92% (active) | 8% | 8% | 91.3% (active) | 23% | 23% | 89.7% (active)
CC1=C(C#N)C(=O)N(C)C(=O)C1(Cl)Cl | -2% | -12% | -1.3% | 0% | -2% | -8.1% | 1% | -3% | -7.45% | 0% | -12% | 14.6% | 3% | 4% | 5.05% | 1% | -3% | 9.45%
O=C1CCCCC1Sc1ccc(Cl)cc1 (configuration not stated) | 1% | 94% (active) | 91.2% (active) | 2% | 95% (active) | 91.1% (active) | 2% | 87% (active) | 96.3% (active) | -4% | 76% (active) | 76.1% (active) | 3% | 96% (active) | 85.2% (active) | 2% | 94% (active) | 87.5% (active)
Fc1ccc(CN2COc3c(ccc4cccnc34)C2)cc1 | -5% | 32% | 59.4% | -2% | 17% | 27.1% | 2% | 34% | 62.4% | 3% | 70% (active) | 41.2% | -5% | 50% | 77% (active) | -1% | 57% | 9.45%
c1ccc(CC(Cc2ccccc2)c2cccnc2)cc1 | 18% | 84% (active) | 98.7% (active) | 21% | 62% | 98.3% (active) | 35% | 89% (active) | 98.7% (active) | 34% | 66% | 97.9% (active) | 43% | 88% (active) | 99% (active) | 25% | 84% (active) | 98.3% (active)
O=C1C=CC(Nc2cccc([N+](=O)[O-])c2)C1Nc1cccc([N+](=O)[O-])c1 (configuration not stated) | -21% | -16% | 92.3% (active) | 16% | -9% | 89.2% (active) | -11% | -11% | 91.5% (active) | -8% | -24% | 90.7% (active) | 19% | -4% | 90.7% (active) | -29% | -19% | 91.7% (active)
NCCOB(c1ccccc1)c1ccccc1 | 12% | 99% (active) | 53.1% | 0% | 99% (active) | 54.2% | 3% | 99% (active) | 50.5% | 8% | 99% (active) | 99% (active) | 1% | 99% (active) | 99.3% (active) | 5% | 99% (active) | 51.3%
Cc1nc(Cl)c(C#N)c(C)c1[N+](=O)[O-] | -103% | 91% (active) | 79.9% (active) | -31% | 81% (active) | 81.9% (active) | -46% | 84% (active) | 70.3% (active) | -37% | 75% (active) | 87% (active) | -63% | 83% (active) | 75.3% (active) | -115% | 91% (active) | 84.8% (active)
COc1cccc(C2Nc3ccccc3C(=O)N2N2CCOCC2)c1 (configuration not stated) | 3% | -2% | 50.9% | 1% | 6% | -7.2% | 1% | 0% | 32.4% | 0% | -6% | -21.6% | -2% | -5% | 7.4% | -2% | -3% | -5.05%
COC1=CC(=O)c2ncccc2C1=O | 13% | 92% (active) | 91.8% (active) | 6% | 83% (active) | 78.5% (active) | 8% | 81% (active) | 84.8% (active) | -3% | 93% (active) | 89.2% (active) | 2% | 81% (active) | 46.6% | 9% | 93% (active) | 95.1% (active)
O=Nc1c(NO)c2ccccc2c2ccccc12 | 5% | 96% (active) | 99.1% (active) | -2% | 91% (active) | 96.2% (active) | -8% | 93% (active) | 97.8% (active) | 2% | 82% (active) | 85.8% (active) | -9% | 95% (active) | 98.2% (active) | 20% | 95% (active) | 98.2% (active)
